Assay results taken from PubChem BioAssay (Tox21).
Results filed as inconclusive are left out. The source holds several records for some structures; these can differ, active in one and inactive in another. Active and inactive are the calls of the source. Unless noted, calls follow the shape of the dose curve; as a rule, active = well fitted curve in the direction sought with a large enough effect in the repeat runs; inconclusive = weak or mixed curves; inactive = no such curve, though single readings can be large; an effect the other way counts as inactive or inconclusive.

Tests used:
[1] = qHTS assay to identify small molecule antagonists of the estrogen receptor alpha (ER-alpha) signaling pathway using the BG1 cell line in the presence of 0.1 nM 17-beta-estradiol - cell viability counter screen (AID 1259241); also: nearly all actives have a fitted effect of over 40% in size
Outline: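 Cells were plated and left 24 hr, compounds in DMSO were pinned in, 17beta-estradiol was added to 0.1 nM final, and after 22 hr CellTiter-Fluor reagent was added for 30 min before fluorescence was read.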

[2] = qHTS assay to identify small molecule antagonists of the androgen receptor (AR) signaling pathway using the MDA cell line in the presence of 0.5 nM R1881 - cell viability counter screen (AID 1259242); also: nearly all actives have a fitted effect of over 45% in size; also: potency is read from the fitted curve at half-maximal effect
Outline: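 Steps: plate MDA-kb2 cells, rest 5 hr at 37C without CO2; pin in compounds in DMSO; add R1881 to 0.5 nM final; incubate 16 hr; add CellTiter-Fluor, 30 min; read fluorescence.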

[3] = qHTS assay to identify small molecule HDAC inhibitors (AID 1259364);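 also: wild-type HCT-116 cells with endogenous class I/II HDAC activity; top concentration of the series differs between compounds; nearly all actives have a fitted effect of over 45% in size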
Outline: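 Cells (HCT-116, wild type) are seeded at 1,500 per well, incubated overnight, treated with compound in DMSO for 2 hr, then developed with HDAC-Glo I/II reagent for 30 min at room temperature.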

[4] = qHTS assay to identify small molecule HDAC inhibitors - cell viability counter screen (AID 1259365); also: series mostly up to about 92 µM; nearly all actives have a fitted effect of over 50% in size
Outline: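 Counter screen in wild-type HCT-116 cells: compounds dissolved in DMSO are pin-transferred onto overnight-plated cells and left 2hr at 37C. ATP-based CellTiter-Glo luminescence then measures viable cells.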

[5] = qHTS assay to identify small molecule agonists of the sonic hedgehog signaling (Shh) pathway - cell viability counter screen (AID 1259366); also: nearly all actives have a fitted effect of over 50% in size; also: potency is read from the fitted curve at half-maximal effect
Outline: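 Cells are plated at 2,000 per well and left 4hr at 37C, 5% CO2 before compound addition. After 23hr of treatment, CellTiter-Fluor reagent is added for 1hr at 37C and fluorescence is measured.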

[6] = qHTS assay to identify small molecule antagonists of the sonic hedgehog signaling (Shh) pathway - cell viability counter screen (AID 1259367); also: nearly all actives have a fitted effect of over 55% in size; also: potency is read from the fitted curve at half-maximal effect
Outline: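 Conditioned medium drove Shh signaling in 3T3 Gli1-Luc cells exposed to compounds at 37C and 5% CO2. Viability was determined from CellTiter-Fluor fluorescence, with reagent incubated 1 hr after 23 hr of treatment.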

[7] = qHTS assay to identify small molecule phospholipidosis (PLD) inducers (AID 1259344; active = well fitted curve in the direction sought with a large enough effect; an effect the other way counts as inactive or inconclusive)
Outline: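 After 4 h attachment on collagen I, HepG2 cells were dosed with compound alongside LipidTOX Red, kept 24 h at 37 C, fixed, and imaged for lamellar phospholipid pits.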

[8] = target: Estrogen receptor (Homo sapiens) (UniProt P03372); test: qHTS assay to identify small molecule antagonists of the estrogen receptor alpha (ER-alpha) signaling pathway using the BG1 cell line in the presence of 0.1 nM 17-beta-estradiol (AID 1259244); also: nearly all actives have a fitted effect of over 50% in size
Estrogen receptor (Homo sapiens), sequence (P03372 whole entry, looked up): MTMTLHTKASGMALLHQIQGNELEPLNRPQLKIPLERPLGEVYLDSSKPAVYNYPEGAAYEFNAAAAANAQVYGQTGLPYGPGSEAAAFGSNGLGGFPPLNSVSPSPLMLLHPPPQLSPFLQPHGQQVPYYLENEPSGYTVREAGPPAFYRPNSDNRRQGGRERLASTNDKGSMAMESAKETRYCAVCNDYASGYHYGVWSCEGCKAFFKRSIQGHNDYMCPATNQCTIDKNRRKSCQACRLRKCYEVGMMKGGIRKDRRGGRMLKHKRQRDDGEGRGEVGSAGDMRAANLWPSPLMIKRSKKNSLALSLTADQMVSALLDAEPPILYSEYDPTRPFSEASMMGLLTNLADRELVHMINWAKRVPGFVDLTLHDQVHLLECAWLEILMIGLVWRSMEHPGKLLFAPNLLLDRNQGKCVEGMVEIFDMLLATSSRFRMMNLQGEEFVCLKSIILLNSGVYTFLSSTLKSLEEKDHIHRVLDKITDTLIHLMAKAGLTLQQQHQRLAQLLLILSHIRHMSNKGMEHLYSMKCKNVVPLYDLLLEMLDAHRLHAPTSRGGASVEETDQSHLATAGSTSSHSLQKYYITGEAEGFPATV
Outline: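 Antagonist mode: compounds in DMSO are pinned onto VM7Luc4E2 reporter cells, 0.1 nM final 17beta-estradiol is added, and after 22 h at 37C luciferase luminescence is measured with ONE-Glo.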

[9] = target: Androgen receptor (Homo sapiens) (UniProt P10275); test: qHTS assay to identify small molecule antagonists of the androgen receptor (AR) signaling pathway using the MDA cell line in the presence of 0.5 nM R1881 (AID 1259243); also: nearly all actives have a fitted effect of over 50% in size
Androgen receptor (Homo sapiens), sequence (P10275 whole entry, looked up): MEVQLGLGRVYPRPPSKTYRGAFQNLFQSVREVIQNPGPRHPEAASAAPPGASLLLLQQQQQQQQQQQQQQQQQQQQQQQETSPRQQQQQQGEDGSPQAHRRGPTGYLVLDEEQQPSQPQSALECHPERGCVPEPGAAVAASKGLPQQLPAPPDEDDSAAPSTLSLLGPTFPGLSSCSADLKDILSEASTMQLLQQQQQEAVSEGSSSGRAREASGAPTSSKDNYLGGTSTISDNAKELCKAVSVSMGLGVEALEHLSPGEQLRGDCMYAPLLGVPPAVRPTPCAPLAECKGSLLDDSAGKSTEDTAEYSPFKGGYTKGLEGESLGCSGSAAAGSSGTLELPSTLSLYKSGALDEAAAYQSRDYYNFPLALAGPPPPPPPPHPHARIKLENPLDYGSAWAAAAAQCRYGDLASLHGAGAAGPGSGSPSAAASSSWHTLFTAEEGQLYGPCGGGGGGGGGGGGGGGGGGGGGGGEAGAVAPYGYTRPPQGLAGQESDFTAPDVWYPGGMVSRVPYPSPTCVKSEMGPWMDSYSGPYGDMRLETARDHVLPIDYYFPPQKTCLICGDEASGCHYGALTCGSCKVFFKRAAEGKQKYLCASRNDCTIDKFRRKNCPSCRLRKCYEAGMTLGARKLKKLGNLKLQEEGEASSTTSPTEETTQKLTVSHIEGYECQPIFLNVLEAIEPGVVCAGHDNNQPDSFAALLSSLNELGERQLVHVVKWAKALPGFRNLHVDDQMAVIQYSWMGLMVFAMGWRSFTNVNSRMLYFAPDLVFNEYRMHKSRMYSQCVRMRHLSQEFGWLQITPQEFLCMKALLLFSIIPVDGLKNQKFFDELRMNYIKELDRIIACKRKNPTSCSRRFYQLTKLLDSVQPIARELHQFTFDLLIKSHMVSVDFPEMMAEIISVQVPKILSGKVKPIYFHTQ
Outline: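 Stably transfected MDA-kb2 cells express luciferase from an MMTV promoter bearing both AR and GR response elements. Compounds plus 0.5 nM R1881 (final) were incubated 16 hr at 37C without CO2, then luminescence measured.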
% is scaled to controls: 0 for no effect and ±100 for the full control effect.

OC[C@]1(O)OC[C@@H](O)[C@H](O)[C@@H]1O
inactive: outcome [1] | Potency [2] | Potency [3] | outcome [4] | Potency [5] | Potency [6]

CCOC(=O)CC(C)=O
inactive: Potency [2] | Potency [3] | outcome [4] | Potency [5] | Potency [6]

FC(F)OC(Cl)C(F)(F)F (stereo unspecified)
inactive: outcome [1] | Potency [7] | Potency [3] | outcome [4] | Potency [5] | Potency [6]

CCOC(=O)Nc1ccc(NCc2ccc(F)cc2)nc1N
inactive: outcome [1] | outcome [8] | Potency [7] | Potency [3] | outcome [4] | Potency [5] | Potency [6]

CO[C@]12C[C@@H](COC(=O)c3cncc(Br)c3)CN(C)[C@@H]1Cc1cn(C)c3cccc2c13
inactive: outcome [1] | Potency [2] | Potency [7] | Potency [3] | outcome [4] | Potency [5] | Potency [6]

O=C(O)CNC(=O)c1ccc([N+](=O)[O-])cc1
inactive: outcome [1] | Potency [2] | Potency [3] | outcome [4] | Potency [5] | Potency [6]

CCCCCCOC(=O)CCCCC(=O)OCCCCCC
inactive: outcome [1] | Potency [2] | outcome [8] | Potency [3] | outcome [4] | Potency [5] | Potency [6]

Cn1c(N)c(N=O)c(=O)n(C)c1=O
inactive: outcome [1] | Potency [2] | Potency [3] | outcome [4] | Potency [5] | Potency [6]

Cc1cc(O)cc2c1O[C@](C)(CCC[C@H](C)CCC[C@H](C)CCCC(C)C)CC2
inactive: outcome [1] | outcome [8] | Potency [7] | Potency [3] | outcome [4] | Potency [5] | Potency [6]

CC(C[N+](C)(C)C)OC(N)=O (stereo unspecified)
inactive: outcome [1] | Potency [2] | outcome [8] | Potency [7] | Potency [3] | outcome [4] | Potency [5] | Potency [6]

CC(=O)CC(C)C
inactive: outcome [1] | Potency [9] | Potency [3] | outcome [4] | Potency [5] | Potency [6]

N=C(N)c1ccccc1
inactive: outcome [1] | Potency [2] | Potency [3] | outcome [4] | Potency [5] | Potency [6]

C[N+](C)(C)CCCCCC[N+](C)(C)C
inactive: Potency [2] | Potency [7] | Potency [3] | outcome [4] | Potency [5] | Potency [6]

CCOC(C)(C)C
inactive: outcome [1] | Potency [2] | outcome [8] | Potency [3] | outcome [4] | Potency [5] | Potency [6]

C[N+](C)(C)CC(O)CC(=O)[O-] (stereo unspecified)
inactive: Potency [2] | Potency [7] | Potency [3] | outcome [4] | Potency [5] | Potency [6]

CC(=O)OCC(=O)[C@@]1(O)CC[C@H]2[C@@H]3CCC4=CC(=O)CC[C@]4(C)[C@H]3C(=O)C[C@@]21C
inactive: outcome [1] | outcome [8] | Potency [7] | Potency [3] | outcome [4] | Potency [5] | Potency [6]

CC(=O)OCC(CCn1cnc2cnc(N)nc21)COC(C)=O
inactive: Potency [2] | Potency [9] | outcome [8] | Potency [7] | Potency [3] | outcome [4] | Potency [5] | Potency [6]

CC(C)OC(=O)c1ccccc1
inactive: outcome [1] | Potency [2] | outcome [8] | Potency [3] | outcome [4] | Potency [5] | Potency [6]

CC(C)(C)c1nnc(NS(=O)(=O)c2ccccc2)s1
inactive: Potency [2] | outcome [8] | Potency [7] | Potency [3] | outcome [4] | Potency [5] | Potency [6]

CN(C)CCCN1c2ccccc2CCc2ccc(Cl)cc21
inactive: Potency [3] | outcome [4]
48.6 µM (active) and inactive: Potency [6]
active: Potency [2] 48.6 µM | Potency [5] 30.6 µM

CC/C=C\CCOC(C)=O
inactive: outcome [1] | Potency [2] | outcome [8] | Potency [3] | outcome [4] | Potency [5] | Potency [6]

N=c1nc(N2CCCCC2)cc(N)n1O
inactive: outcome [1] | outcome [8] | Potency [7] | Potency [3] | outcome [4] | Potency [5] | Potency [6]

Cc1sccc1Br
inactive: outcome [8] | Potency [3] | outcome [4] | Potency [5] | Potency [6]

CCCCCSCCCCC
inactive: outcome [1] | Potency [2] | outcome [8] | Potency [3] | outcome [4] | Potency [5] | Potency [6]

O=C(O)CCCc1ccccc1
inactive: outcome [1] | Potency [7] | Potency [3] | outcome [4] | Potency [5] | Potency [6]

CC(C)(O)C#CC(C)(C)O
inactive: Potency [2] | outcome [8] | Potency [3] | outcome [4] | Potency [5] | Potency [6]

CC(=O)OCC(=O)[C@@]1(O)CCC2C3CCC4=CC(=O)CC[C@]4(C)C3[C@@H](O)C[C@@]21C (stereo partly specified)
inactive: Potency [2] | Potency [7] | Potency [3] | outcome [4] | Potency [5] | Potency [6]

CCC(C)S (stereo unspecified)
inactive: activity change, negative = cytotoxicity [1] 5.76% [at 3.27 µM] | viability change, negative = cytotoxic [2] 1.28% [at 3.26 µM] | activity change, negative = inhibition [3] 0.148% [at 3.27 µM] | activity change, negative = cytotoxicity [4] 1.61% [at 3.27 µM] | viability change, negative = cytotoxic [5] 3.35% [at 3.27 µM] | viability change, negative = cytotoxic [6] 3.76% [at 3.27 µM]

CCCCCCCCCCCCN(CCCCCCCCCCCC)CCCCCCCCCCCC
inactive: outcome [1] | Potency [2] | Potency [3] | outcome [4] | Potency [5] | Potency [6]

CCCCCCCCCCCCCCCCC
inactive: outcome [1] | Potency [2] | outcome [8] | Potency [3] | outcome [4] | Potency [5] | Potency [6]

Cc1c(NC(C)C)c(=O)n(-c2ccccc2)n1C
inactive: outcome [1] | Potency [2] | outcome [8] | Potency [7] | Potency [3] | outcome [4] | Potency [5] | Potency [6]
